Measured values reported in the supplement of paper PMC3334620.
The full ranking holds about 33,000 sequences; the median of “E-score (-0.5 to 0.5)” is about -0.043, and the highest 2% start at about 0.37. Shown is part of a subset that was picked to be rich in the highest values.

molecular target: T1, Upc2 (UniProt Q12151); experiment: PBM E-score (8-mer binding enrichment) (E-score (-0.5 to 0.5)); higher = stronger / more preferred TF binding; conditions: protein concentration: 200 nM; construct: GST-full length
T1 sequence: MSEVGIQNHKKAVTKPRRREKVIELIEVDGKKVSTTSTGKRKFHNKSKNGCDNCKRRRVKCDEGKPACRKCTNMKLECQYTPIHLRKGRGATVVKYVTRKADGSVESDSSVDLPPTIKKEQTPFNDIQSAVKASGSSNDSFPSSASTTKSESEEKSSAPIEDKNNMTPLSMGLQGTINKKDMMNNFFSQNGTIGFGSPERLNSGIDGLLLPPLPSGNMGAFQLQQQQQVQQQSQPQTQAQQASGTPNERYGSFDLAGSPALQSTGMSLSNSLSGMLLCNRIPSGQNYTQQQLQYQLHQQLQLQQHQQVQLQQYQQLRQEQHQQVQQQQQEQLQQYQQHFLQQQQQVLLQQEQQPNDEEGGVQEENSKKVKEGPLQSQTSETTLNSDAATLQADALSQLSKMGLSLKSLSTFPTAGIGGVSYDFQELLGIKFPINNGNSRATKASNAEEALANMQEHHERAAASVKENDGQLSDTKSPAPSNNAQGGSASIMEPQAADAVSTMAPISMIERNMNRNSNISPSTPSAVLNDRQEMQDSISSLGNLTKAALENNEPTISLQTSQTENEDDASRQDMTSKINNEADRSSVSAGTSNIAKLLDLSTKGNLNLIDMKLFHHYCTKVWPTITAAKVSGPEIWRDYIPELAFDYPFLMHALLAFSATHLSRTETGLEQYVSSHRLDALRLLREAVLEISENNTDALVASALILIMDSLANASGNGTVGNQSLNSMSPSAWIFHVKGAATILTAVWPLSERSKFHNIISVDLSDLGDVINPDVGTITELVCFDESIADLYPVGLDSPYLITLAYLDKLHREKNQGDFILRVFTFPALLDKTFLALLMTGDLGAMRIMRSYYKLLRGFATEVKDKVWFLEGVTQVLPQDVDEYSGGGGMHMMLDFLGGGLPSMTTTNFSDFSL
In short: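 For each ungapped eight-base word taken together with its reverse complement, the Universal PBM Analysis Suite assigned an E-score. Binding data came from GST-tagged yeast transcription factors, applied at about 100-200 nM, on universal all-10-mer Agilent arrays made double-stranded by primer extension. Fluorescent anti-GST marked bound protein, and scans were normalised with masliner.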

Sequence | PBM E-score
CGAACGAG | 0.427
ACATCGTA | 0.425
CGTTTGAA | 0.35
ACGTACAG | 0.3
CATACCCC | -0.0287
AACGAGCC | 0.449
GACTCGCA | -0.0142
GGGAGCAA | -0.11
ATACGATG | 0.473
CCTGCGCG | -0.0152
AACATACC | 0.16
CAAATCTG | -0.272
CCTACGAA | 0.228
AACGAGTT | 0.399
TCACGAAA | -0.0654
GTACGAAA | 0.442
AAACGGAT | 0.37
CCGTATCC | 0.331
CTCTCCAA | -0.0403
GAAACGGC | 0.187
CGGACTAC | -0.113
CCGAGGCC | 0.102

Sequence | PBM E-score
AAACGAAC | 0.471
AGTACCCA | -0.131
GTTTCGTA | 0.446
ACACGATC | 0.123
TACGAAGA | 0.448
GCTATGCC | -0.282
ATCGTAAA | 0.448
ACCCAACA | -0.221
AGGATAGG | -0.0689
GCTTACTA | -0.0799
AGCGTAAT | -0.0565
AACGAATC | 0.39
ACAACACT | 0.0862
ATAACGTG | 0.0885
TGATCCAA | -0.132
CGTTAAGC | 0.432
CTGTACTC | 0.00852
ATTTATAA | 0.0439
TAGTACAA | 0.00376
CCGTAGAA | 0.118
CGGGAACG | 0.404
CAATACGA | 0.419

Sequence | PBM E-score
ATTGCTGG | -0.0945
AGACCCCA | -0.148
AACGACTC | 0.401
CGAACGCG | 0.185
GGGAACGA | 0.466
AGCGATTC | 0.181
GCGCTCCA | -0.195
GCGTAAAA | 0.302
AAAAGGGA | -0.2
GATCAGCC | -0.29
CGATTGAA | 0.0171
ACCTCAGT | -0.0386
GCCTCCGC | -0.121
GGTTTATA | 0.144
ACTTAACG | 0.339
GTATAAGA | 0.395
ATTTAACC | -0.0686
CGCATACA | 0.114
CCACGTTA | 0.136
ACTTGGCC | -0.0135
GAATACGA | 0.439
AGCATCCG | 0.106

Sequence | PBM E-score
ACTATACG | 0.478
GGTACGTA | 0.313
GAACGACC | 0.429
CCGAAACG | 0.346
GCTCGCTA | 0.196
TAATCTCA | -0.058
TGCATGAA | 0.0372
GCCTATAC | 0.276
GGTACACA | -0.235
CGTTCCGA | 0.361
ACAACGAC | 0.258
CATATATC | 0.114
GTTCGTAA | 0.424
CTCGAACA | -0.00626
AACCTCGC | 0.0636
AGTTCGTG | 0.158
ACGACGCC | 0.306
GGGTATAC | 0.255
GACGTAAC | 0.0258
CGACCAGA | 0.0386
ATTCGCAA | -0.00304
